Screen size: about 5,500 compounds; about 2,000 (36%) were called active. Inconclusive results (about 18%) are left out. Rule as the data show it: active = normalized growth mostly below about 0.91 (no sharp cut-off); inconclusive = no clear call, values can overlap the other calls; inactive = mostly above about 0.92. The list shows a part of the results.
Assay: chemical genetic growth profiling, strain panel (AID 1159580);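 also: tested at 20 µM; growth read once vehicle control cultures reached saturation at 30 °C; 1 = growth at the plate median or of vehicle wells; lower values mean less growth of the strain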
Details: growth OD

Measured: normalized growth

Cc1ccc(OCC(=O)NN)c2c1CCC2
inactive: S. cerevisiae deletion strains, locus YBR229C, strain ROT2, active compounds read low 1 | S. cerevisiae deletion strains, locus YCL061C, strain MRC1, active compounds read low 0.994 | S. cerevisiae deletion strains, locus YDL101C, strain DUN1, active compounds read low 1.03 | S. cerevisiae deletion strains, locus YDL134C, strain PPH21, active compounds read low 1.01 | S. cerevisiae deletion strains, locus YDR150W, strain NUM1, active compounds read low 1.01 | S. cerevisiae deletion strains, locus YEL061C, strain CIN8, active compounds read low 1.01 | S. cerevisiae deletion strains, locus YGR078C, strain PAC10, active compounds read low 0.989 | S. cerevisiae deletion strains, locus YHR030C, strain SLT2, active compounds read low 0.985 | S. cerevisiae deletion strains, locus YHR087W, strain rtc3, active compounds read low 1.04 | S. cerevisiae deletion strains, locus YJR043C, strain POL32, active compounds read low 0.99 | S. cerevisiae deletion strains, locus YJR075W, strain HOC1, active compounds read low 0.989 | S. cerevisiae deletion strains, locus YLR039C, strain RIC1, active compounds read low 0.867 | S. cerevisiae deletion strains, locus YLR058C, strain SHM2 (second series), active compounds read low 1.01 | S. cerevisiae deletion strains, locus YLR085C, strain ARP6, active compounds read low 1.01 | S. cerevisiae deletion strains, locus YLR262C, strain YPT6, active compounds read low 0.913 | S. cerevisiae deletion strains, locus YML094W, strain GIM5, active compounds read low 1.01 | S. cerevisiae deletion strains, locus YMR219W, strain ESC1, active compounds read low 0.991 | S. cerevisiae deletion strains, locus YMR263W, strain SAP30, active compounds read low 1.01 | S. cerevisiae deletion strains, locus YMR307W, strain GAS1, active compounds read low 0.963 | S. cerevisiae deletion strains, locus YNL153C, strain GIM3, active compounds read low 1 | S. cerevisiae deletion strains, locus YNL298W, strain CLA4 (second series), active compounds read low 0.989 | S. cerevisiae deletion strains, locus YNL322C, strain KRE1, active compounds read low 0.997 | S. cerevisiae deletion strains, locus YNR030W, strain Alg12, active compounds read low 1.01 | S. cerevisiae deletion strains, locus YOL006C, strain TOP1, active compounds read low 1.01 | S. cerevisiae deletion strains, locus YPL055C, strain LGE1, active compounds read low 1.01 | S. cerevisiae deletion strains, locus YPL241C, strain CIN2, active compounds read low 1.01 | S. cerevisiae deletion strains, locus YPR135W, strain CTF4, active compounds read low 0.982 | S. cerevisiae strains, strain wild type, active compounds read low 1.01

Reference: PubChem BioAssay AID1159580 (chemical genetic matrix, 2015)
